Only some compounds are listed: those with a hit (about 10% of all), similar ones and a draw of the others.
CCT modulator: modulators of cytosolic chaperonin (CCT/TRiC) activity; purified chaperonin ATPase assay, HTRF ADP detection, 30 min; activity change, % (no concentration beside the values), hits read low; actives 0.3% (n = 360,000); in the data active = activity change below about -30%
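TRiC at 40 or 20 nM final (batch-dependent) in 30 mM Tris pH 7.4, 100 mM KCl, 5 mM MgCl2, 1 mM DTT, with compound at single 76 uM and 10 uM ATP, 30 min at 37 deg C. ADP detected by HTRF Transcreener, 665/615 ratio.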
VDR inhibitor: inhibitors of human vitamin D receptor; VDR-SRC2-3 peptide fluorescence polarization, 2 h; Potency, µM, without a hit: max response, negative = inhibition, hits mostly inhibitors; actives 0.93% (n = 400,000); AID 504847; note: potency is the fitted concentration of half-maximal effect
Target sequence (P11473 whole entry, looked up): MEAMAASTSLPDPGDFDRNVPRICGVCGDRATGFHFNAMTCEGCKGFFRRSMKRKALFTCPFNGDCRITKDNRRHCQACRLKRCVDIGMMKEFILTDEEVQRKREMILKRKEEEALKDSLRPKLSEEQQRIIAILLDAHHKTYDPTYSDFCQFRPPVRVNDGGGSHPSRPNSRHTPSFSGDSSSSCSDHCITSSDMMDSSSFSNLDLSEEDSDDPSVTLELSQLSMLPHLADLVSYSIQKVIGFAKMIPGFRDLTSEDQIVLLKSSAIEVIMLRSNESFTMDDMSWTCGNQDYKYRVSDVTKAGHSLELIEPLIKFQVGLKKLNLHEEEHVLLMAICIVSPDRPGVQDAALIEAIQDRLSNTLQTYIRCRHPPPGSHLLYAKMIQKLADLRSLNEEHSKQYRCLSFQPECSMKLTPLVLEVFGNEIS
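After 23 nl compound addition and a short centrifugation, plates sat for 2 hours at ambient temperature; polarization of fluorescence then indicated loss of VDR binding to peptide SRC2-3.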
G9a block: G9a (human) methyltransferase inhibition; G9a H3K9 monomethylation, AlphaScreen, 2 h; Potency, µM (top dose mostly 102 µM), for inactives: at the highest dose activity, negative = inhibition, most hits filed as inhibitors; actives 8.8% (n = 350,000); note: potency is the fitted concentration of half-maximal effect; nearly all actives have a fitted effect of over 75% in size
Target sequence (Q96KQ7 913-1193 limits assumed): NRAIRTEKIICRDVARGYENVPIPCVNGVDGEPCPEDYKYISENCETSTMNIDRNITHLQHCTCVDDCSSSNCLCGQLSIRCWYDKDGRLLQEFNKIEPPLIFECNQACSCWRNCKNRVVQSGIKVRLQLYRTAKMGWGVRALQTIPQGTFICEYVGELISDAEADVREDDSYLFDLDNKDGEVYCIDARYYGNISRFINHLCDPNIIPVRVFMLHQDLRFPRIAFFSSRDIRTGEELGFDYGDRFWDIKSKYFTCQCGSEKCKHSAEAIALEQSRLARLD
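Readings reflect AlphaScreen signal from monomethyl-H3K9 antibody detection. HMT at 20 nM; substrate b-H3K9 500 nM; cofactor SAM 20 uM; 2 h RT reaction; compounds tested as titrations in qHTS with 15 min preincubation.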
Mm-Cpn inhibitor: inhibitors of Methanococcus maripaludis chaperonin TRiC (MmCpn); purified Mm-Cpn ATPase, ADP Transcreener TR-FRET; Potency, µM (highest dose often 76.9 µM), for inactives: at the highest dose activity, negative = inhibition, hits mostly inhibitors; actives 0.031% (n = 330,000); AID 504842; note: potency is the fitted concentration of half-maximal effect; nearly all actives have a fitted effect of over 80% in size
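25 nM Mm-CPN + cpd, 10 min 37°C; + 10 uM ATP, 30 min 37°C; buffer 30 mM Tris pH 7.4, 100 mM KCl, 5 mM MgCl2, 1 mM DTT; Transcreener ADP HTRF detection 30 min RT.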
PLK1 PBD inh: inhibitors of human PLK1 polo-box domain binding; P53350; Plk1 PBD binding of FITC phosphopeptide, fluorescence polarization; actives 2.8% (n = 360,000); Potency, µM, for inactives: max response, negative = inhibition, actives largely listed as inhibitors; note: potency is the fitted concentration of half-maximal effect; series mostly up to about 57 µM; nearly all actives have a fitted effect of over 65% in size
Sfp PPTase inh: inhibitors of Bacillus subtilis Sfp phosphopantetheinyl transferase | actives 3.5% (n = 310,000) | Q9F4F7 | AID 1490 | Potency, µM, inactives show largest response in the series, negative = inhibition, usual class: inhibitors | Biochemical Sfp PPTase activity, qHTS;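 note: the enzyme is Sfp with the accession as filed and its product quenches rhodamine fluorescence; potency is the fitted concentration of half-maximal effect; 0% = enzyme reaction without inhibitor and -100% = no enzyme wells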
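Reaction rates are the 30-min fluorescence difference (ex 525, em 598 nm) in wells containing 15 nM Sfp, 5 uM rhodamine-CoA and 12.5 uM BHQ-2-YbbR at pH 7.6 with 10 mM MgCl2.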
Numbers without * were called inactive; u = inconclusive; x = not tested or not shown; [ ] = remark or other dose. Unless noted, calls come from the whole dose curve; as a rule, active = well fitted curve in the direction sought with a large enough effect; inconclusive = small, poorly fitted or top-dose-only effect, or another doubt; inactive = no such curve, though single readings can be large; an effect the other way counts as inactive or inconclusive. Unless noted, % is set by controls: 0 for no effect and ±100 for the full control effect.

SMILES	CCT modulator	VDR inhibitor	G9a block	Mm-Cpn inhibitor	PLK1 PBD inh	Sfp PPTase inh
[O-]/C(=C(\C(=S)Nc1ccccc1F)[n+]1ccccc1)c1ccc(-c2ccccc2)cc1	-2.0	-29.9%	31.6µM*	-13.7%	-16.6%	17.8µM*
COc1cc2[nH]c(=S)n(CCCN3CCOCC3)c(=O)c2cc1OC	-4.9	18.8%	u	0.9%	-5.1%	u
O=C(NCc1ccc(F)cc1)C(=O)NCC(c1ccco1)S(=O)(=O)c1cccs1 (stereo unspecified)	x	-0.8%	-27.3%[59 µM]	x	x	x
CCCCn1c(SCC(=O)NCc2ccccc2)nc2ccc(N3CCOCC3)cc2c1=O	-3.9	-14.8%	9.8%[12.7 µM]	-2.8%	-20.2%	-28.8%
O=C(CCCCCN1C(=O)CCC1=O)Nc1ccc2c(c1)OCO2	2.3	-15.5%	-2.5%[12.7 µM]	-1.8%	23.8µM*	15.4%
CCOC(=O)C1=C(C)Nc2ccc(C)cc2S1	-0.7	u	u	1.5%	u	50.1µM*
O=C(NCCc1ccccc1)c1ccc2c(c1)CCN2S(=O)(=O)c1ccc(Cl)cc1	x	1.5%	-26.7%[59 µM]	x	x	x
Cc1ccc2c(c1)C(C)CC(C)(C)N2C(=O)CN1CCN(C)CC1 (stereo unspecified)	-0.4	-6.0%	12.6µM*	-11.0%	4.3%	56.2µM*
COc1ccc(OC)c(NC(=O)c2cc3c(=O)n4cccc(C)c4nc3n2C)c1	x	12.0%	3.9%[59 µM]	x	x	x
COc1ccc(C2CC(=O)C(C(c3ccc(O)cc3)C3C(=O)CC(c4ccc(OC)cc4)CC3=O)C(=O)C2)cc1 (stereo unspecified)	x	x	25.1µM*	-1.3%	x	35.5µM*
COc1ccc(OC)c2sc(N(CCN(C)C)C(=O)c3cc(Cl)sc3Cl)nc12	0.6	1.1%	u	-1.6%	-7.7%	56.2µM*
COc1ccc(-n2c(Cc3cccn3C)nnc2SCC(=O)Nc2ccc(C)cc2)cc1	-3.0	2.3%	35.5µM*	0.0%	0.6%	-2.4%
Cc1ccc(C(=O)/C=C/C(=O)c2ccc(C)cc2)cc1	0.4	u	1.58µM*	2.7%	1.68µM*	3.16µM*
CC(=O)N(Cc1ccc(F)cc1)C1=C(NCCc2ccccc2)C(=O)c2ccccc2C1=O	-0.1	14.9%	28.2µM*	0.5%	0.9%	-11.0%
Cc1ccc(C)c(NC(=S)NC(NC(=O)Cc2ccccc2)C(Cl)(Cl)Cl)c1 (stereo unspecified)	-2.7	-21.9%	-43.7%[12.7 µM]	0.5%	u	-7.8%
COc1cc(NC(=O)CSc2nnc(C)n3c2cc2oc(C)cc23)cc(OC)c1	x	14.1%	3.0%[59 µM]	x	x	x
COc1cc(O)ccc1C(C)=O	x	5.1%	x	x	x	13.3%
CCN1C(=NCCc2c[nH]c3ccccc23)N[C@@H](c2ccccc2)C(C(=O)OC)=C1C	x	x	12.0%[12.7 µM]	0.1%	x	u
Cc1ccc2c(c1)c1c(n2CC(O)CN2CCCCC2C)CCCC1 (stereo unspecified)	-0.1	-1.1%	44.7µM*	0.5%	-5.3%	3.2%
CCCn1c(SCc2nc3ccccc3s2)n[nH]c1=O	0.5	7.7%	56.2µM*	-0.1%	u	0.4%
CCOC(=O)c1[nH]c2ccc(Br)cc2c1NC(=O)CCN1CCC(C(=O)OCC)CC1	-0.6	-4.6%	50.1µM*	-4.1%	-11.8%	6.7%
COc1ccc(OCC(=O)Nc2ccc(C)c(S(=O)(=O)N(C)C)c2)cc1	-1.7	16.3%	-29.9%	1.5%	-18.7%	-2.4%
O=C1C(Cl)=C(NCCc2ccccc2)C(=O)c2ccccc21	-2.2	17.8µM*	x	x	2.67µM*	x
C=CCc1ccccc1OCC(O)CN1CCN(c2ccccc2)CC1 (stereo unspecified)	x	-5.1%	u	x	x	x
CCC(=O)Nc1ccc(Cl)c(NC(=S)NC(=O)COc2ccccc2)c1	-0.8	3.0%	27.9%[59 µM]	0.7%	26.7µM*	-2.2%
SMILES	CCT modulator	VDR inhibitor	G9a block	Mm-Cpn inhibitor	PLK1 PBD inh	Sfp PPTase inh
COc1cc(C2SC[C@H]3C(=O)N(c4ccccc4)C(=O)N23)cc(OC)c1OC (stereo partly specified)	x	-6.5%	-0.6%[59 µM]	x	x	x
COC(=O)CSc1nc(C(C)C)nc2ccccc12	0.7	-5.1%	17.8%	-9.1%	-3.9%	15.6%
NC(=O)c1ccsc1NC(=O)c1cccs1	0.1	12.5%	x	x	2.2%	x
S=C(NCCN1CCOCC1)N1CCN(c2cccc(Cl)c2)CC1	1.7	-10.0%	35.5µM*	-1.9%	u	u
O=C(/C=C/c1ccc(-c2ccccc2[N+](=O)[O-])o1)c1ccc(Br)cc1	-1.4	4.7%	25.1µM*	u	-14.2%	-1.1%
c1ccc2c(-c3[nH]ncc3CNCCCn3ncc4ccccc43)cccc2c1	-1.8	u	x	2.9%	23.8µM*	-9.7%
O=C(CSc1ncc(-c2ccccc2)[nH]1)Nc1cccc(Br)c1	x	-0.4%	12.6µM*	x	x	x
Cc1ccc(NC(=O)C2CC2c2ccccc2)c([N+](=O)[O-])c1 (stereo unspecified)	2.8	11.3%	39.8µM*	-0.3%	1.1%	-11.2%
Cc1ccc(OCc2nnc(SCC(=O)c3ccccc3)n2-c2ccccc2)cc1	-56.4*	-4.1%	u	-1.4%	-4.6%	-7.7%
CC[C@H](C)[C@H](NC(=O)[C@H](Cc1ccc(O)cc1)NC(=O)[C@@H](NC(=O)[C@H](CCCN=C(N)N)NC(=O)[C@@H](N)CC(=O)O)C(C)C)C(=O)N[C@@H](Cc1cnc[nH]1)C(=O)N1CCC[C@H]1C(=O)O	x	0.8%	x	x	x	-2.6%
O=C(CSc1nc(=O)n(Cc2ccco2)c2c1CCC2)Nc1cccc(F)c1	x	-5.4%	1.4%[59 µM]	x	x	x
CNc1nc(CC(C)=O)ns1	-2.9	-22.5%	79.4µM*	0.1%	-1.8%	3.5%
COc1cc(/C=N/N2CCN(Cc3ccc(Cl)cc3)CC2)cc(Br)c1O	-4.3	-5.0%	2.1%[0.501 µM]	0.9%	3.2%	-4.3%
Cc1ccc(CNc2nc3ccccc3c3nc(-c4cccc(C)c4)nn23)cc1	x	-3.1%	25.3%[59 µM]	x	x	x
COc1ccc(Nc2nc3ccc(OC)cc3s2)cc1	-0.7	3.6%	39.8µM*	-2.7%	-19.0%	-9.7%
Cc1nc2sc(C(c3ccco3)N3CCN(c4ccccc4)CC3)c(O)n2n1 (stereo unspecified)	-0.5	-1.2%	44.7µM*	-2.6%	3.6%	u
O=C(CSc1nnc(-c2ccccc2)n1-c1ccccc1)NCc1ccco1	-1.7	-19.8%	u	-10.2%	0.6%	14.8%
Cn1cc(S(=O)(=O)c2ccc(Cl)cc2)c(=O)c2cc(F)c(N3CCCC3)cc21	x	17.0%	-2.0%[59 µM]	x	x	x
Cc1ccc2nc(-c3ccc(NC(=O)Cc4ccccc4)cc3)sc2c1	x	-0.4%	1.5%[59 µM]	x	x	x

Bioassay records as filed in PubChem.
